Screens (PubChem BioAssay)
A selection: hits, their analogues and other compounds. The true share with any hit is near 1%.
gsp antagonist – antagonizes gsp, the McCune-Albright syndrome mutation; Potency, µM (highest dose often 76.9 µM), most hits filed as inhibitors; gsp-mutant cells, cAMP HTRF, 30 min; actives 0.4% (n = 340,000); calls by dose curve; cell line not stated here;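 also: intracellular cAMP measured with PDE inhibitor Ro 20-1724 present during compound exposure; nearly all actives have a fitted effect of over 65% in size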
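Measurement of cellular cAMP by homogeneous time-resolved fluorescence following a 30 min compound exposure at 37C. The PDE inhibitor […] was present throughout; the assay buffer was DPBS with 0.05% BSA and 0.005% Tween 20.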
RXFP1 antag – blocks the human relaxin receptor RXFP1; HEK293-RXFP1, relaxin-stimulated cAMP HTRF, 30 min; active compounds read low; AID 1259400; actives 0.59% (n = 350,000); activity change, negative = inhibition, % at 57.5 µM; Q9HBX9;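 active = activity change of -60% or lower, but not beyond a set lower limit; inconclusive = change between -60% and -40%, or beyond the set limit; inactive = change above -40%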
Target sequence (Q9HBX9 whole entry, looked up): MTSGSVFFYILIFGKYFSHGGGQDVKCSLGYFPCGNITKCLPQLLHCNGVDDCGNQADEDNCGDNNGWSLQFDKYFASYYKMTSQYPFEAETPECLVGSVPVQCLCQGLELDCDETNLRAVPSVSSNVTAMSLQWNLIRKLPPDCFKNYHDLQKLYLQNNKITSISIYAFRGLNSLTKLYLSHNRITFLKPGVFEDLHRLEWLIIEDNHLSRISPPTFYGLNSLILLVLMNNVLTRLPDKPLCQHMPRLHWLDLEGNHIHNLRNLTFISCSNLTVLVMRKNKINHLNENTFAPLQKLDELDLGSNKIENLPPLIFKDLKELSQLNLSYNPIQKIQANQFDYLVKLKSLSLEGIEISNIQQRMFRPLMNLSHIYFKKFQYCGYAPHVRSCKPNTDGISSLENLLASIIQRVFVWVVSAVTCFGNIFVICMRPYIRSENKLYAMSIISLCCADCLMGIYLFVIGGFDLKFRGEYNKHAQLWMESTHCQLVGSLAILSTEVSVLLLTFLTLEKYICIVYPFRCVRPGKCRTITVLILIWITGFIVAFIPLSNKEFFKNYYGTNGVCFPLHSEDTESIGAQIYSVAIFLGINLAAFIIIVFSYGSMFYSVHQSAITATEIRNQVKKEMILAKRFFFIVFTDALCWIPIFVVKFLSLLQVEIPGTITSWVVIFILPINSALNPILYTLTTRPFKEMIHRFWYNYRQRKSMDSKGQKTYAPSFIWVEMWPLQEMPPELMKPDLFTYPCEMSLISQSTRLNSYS
TSHR antag – antagonists of human thyroid stimulating hormone receptor; TSHR-expressing cells, TSH-stimulated cAMP HTRF, 2 h; active compounds read low; activity change, negative = inhibition, % at 11.5 µM; actives 0.2% (n = 330,000); AID 504810;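 active = activity change below a set negative limit, meaning inhibition stronger than a set level, cut at about -70% in these data; inconclusive = activity change between two set negative limits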
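Freshly harvested TSHR cells receive pin-tooled compound, then EC80 TSH at 4nM final. After 2 hours at 37 deg C, antibody in lysis buffer and cAMP-d2 are added; 30 minutes at ambient temperature precede the HTRF read.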
RXFP1 agonist – agonists of human relaxin receptor RXFP1 | Q9HBX9 | HEK293T-RXFP1 cAMP TR-FRET, 30 min; response scale: percent of porcine relaxin response, buffer zero | Potency, µM (series often up to 57.5 µM), hits mostly activators | actives 0.3% (n = 370,000) | AID 2676; active = well fitted activation curve with a large enough effect; inconclusive = small, poorly fitted or top-dose-only effect; also: nearly all actives have a fitted effect of over 60% in size
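HEK293 cells stably expressing RXFP1, treated 30 min at 37C with compounds plus PDE4 inhibitor Ro 20174; cAMP measured by HTRF TR-FRET. Normalized to buffer and 29 nM porcine relaxin; EC50 by Hill fit.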
gsp agonist – activates gsp, the McCune-Albright syndrome mutation; gsp mutant cells, cAMP HTRF, 30 min; Potency, µM (top dose mostly 76.9 µM), usual class: activators; actives 0.13% (n = 340,000); AID 624287; active = well fitted activation curve with a large enough effect; inconclusive = small, poorly fitted or top-dose-only effect, or another doubt; inactive = no such curve, though single readings can be large or run the other way; cell line not stated here;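 also: phosphodiesterase inhibitor Ro 20-1724 added with compounds to block cAMP breakdown; nearly all actives have a fitted effect of over 60% in size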
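Cells in DMEM/10% FBS with G418 were pretreated with compounds in DMSO plus […] (300 uM stock) for 30 min at 37C. cAMP was measured by HTRF (cAMP-d2 plus anti-cAMP antibody-K) after 30 min at room temperature.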
A number is an active result; . = inactive; ? = inconclusive; / = not tested or not shown; + = active, no number; ! = not active in a repeat; [ ] = another dose, or the depositor's remark.

SMILES	gsp antagonist	RXFP1 antag	TSHR antag	RXFP1 agonist	gsp agonist
Cc1cc(C)c2c(CC(=O)Nc3nnc(C(C)C)s3)coc2c1	/	.	/	.	/
CCOC(=O)Cn1c(=O)oc2cc(S(=O)(=O)N3CCN(c4ccc(Cl)cc4)CC3)ccc21	/	.	/	.	/
O=C(Nc1ccccc1N1CCOCC1)c1ccccc1NS(=O)(=O)c1ccc(F)cc1	.	?	.	.	.[15.4 µM]
COc1ccc(C(=O)Nc2ccc(OCc3ccccc3)cc2)cc1[N+](=O)[O-]	.	.	.	.	.
COc1ccc(-c2c3c(=O)n(C)c(=O)n(C)c3c3n2-c2ccccc2NC3c2ccc(OC)cc2)cc1 (stereo not given)	/	.	/	.	/
CCOC(=O)c1c(S(=O)(=O)NCC(=O)Nc2cccc(CC)c2)c(C)n(C)c1C	/	.	/	.	/
COc1ccc2[nH]c3c(=O)n(CCCCC(=O)N4CCC(C(N)=O)CC4)c(=S)[nH]c3c2c1	.	-94.6	.	.	.
CC(C)Cn1c(-c2csc3c2CCCC3)n[nH]c1=S	.	.	-82.5	.	.
CCOC(=O)c1c(NC(=O)COc2cccc(C(F)(F)F)c2)sc2c1CCCCC2	/	.	/	.	/
O=[N+]([O-])c1ccccc1CSc1nnc2ccccn12	.	.	.	.	.[15.4 µM]
Cn1cc(S(=O)(=O)N2CCCCCC2)cc1C(=O)N1CCN(c2ccc(Cl)cc2)CC1	/	/	/	.	/
COc1c(OC(C)=O)ccc(/C=C/c2ccc3ccccc3n2)c1[N+](=O)[O-]	25µM	.	.	.	.
CCc1ccc(CN(Cc2ccco2)C(=O)COc2ccccc2Cl)cc1	/	-61	/	.	/
CCOC(=O)CNC(=S)N(Cc1ccco1)Cc1ccccc1Cl	40µM	.	.	.	.
O=C(NCCS(=O)(=O)N1CCN(c2ccccc2)CC1)C1CC(=O)N(c2ccccc2)C1 (stereo not given)	.	.	-135	.	?
CCN(C(=O)c1c(C)oc2ncn(CC(C)C)c(=O)c12)c1cccc(Cl)c1	/	/	/	.	/
Cc1cc(C)n2nc(C(=O)N3CCN(c4ccc([N+](=O)[O-])cc4)CC3)nc2n1	11µM	/	.	.	.
COc1cccc(-c2nc(SCc3cccc(Br)c3)n3[nH]c(=O)cc3n2)c1	/	.	/	.	/
O=C1C=C(N2CCCCCC2)C2(CCCCC2)O1	.	-61.4	.	.	.
CCOc1ccc(C2C=C(c3ccc(C)cc3)Nc3nnnn32)cc1 (stereo not given)	39.8µM	.	.	.	.
CCC(C)NC(=O)CSc1c2c(nc3ccccc13)CCCC2 (stereo not given)	.	.	.	.	12.6µM
COc1ccc(C(=O)CCC(=O)N2CCN(c3cccc(Cl)c3)CC2)cc1	35.5µM	.	.	.	?
COc1ccc(C2CC(=O)c3cc(-c4nc(-c5cccc([N+](=O)[O-])c5)cs4)c(=O)n(-c4ccccc4C)c3C2)cc1 (stereo not given)	/	/	/	.	/
CCOc1c(Br)cc(C2C=C(C(=O)O)Nc3ncnn32)cc1OC (stereo not given)	/	/	/	.	/
CC(C)c1ccc(/C=N/n2c(COc3ccccc3)n[nH]c2=S)cc1	?	-61	.	.	.
SMILES	gsp antagonist	RXFP1 antag	TSHR antag	RXFP1 agonist	gsp agonist
O=C(N/N=C1\C/C(=N\NC(=O)c2ccncc2)c2ccccc21)c1ccncc1	.	.	.	31.6µM	25.1µM
Cc1cccc(-n2c(-c3ccco3)n[nH]c2=S)c1	.	.	.	.	6.3µM
Cc1nnc(-c2cccc(Br)c2)c2cn(-c3ccccc3Cl)nc12	.	-64	.	.	.
Nc1nc2nc(-c3ccccc3)cc(C(F)(F)F)c2s1	/	.	-99.1	.	.[15.4 µM]
O=C(CCCn1c(=O)c2sccc2n(Cc2c(F)cccc2Cl)c1=O)NCc1ccccc1	/	.	/	.	/
CC(C)c1cnc2c(c1SCC(=O)NCc1ccccc1Cl)c(=O)n(C)c(=O)n2C	/	.	/	.	/
CC1CCC(C(C)C)C(OC(=O)Cn2c(-c3ccc(Br)cc3)[n+](C)c3ccccc32)C1 (stereo not given)	.	-81.3!	.	.	.[15.4 µM]
O=C(NC(Cc1c[nH]c2ccccc12)C(=O)Nc1ccc(OC(F)(F)F)cc1)c1cccs1 (stereo not given)	.	-71	.	.	.[15.4 µM]
CC1CCc2c(sc(NC(=O)CSc3nnc(-c4ccccc4)o3)c2C#N)C1 (stereo not given)	.	.	.	.	.
COc1cccc(Nc2sc(C(=O)c3ccc(F)cc3)c(N)c2C(=O)NCc2ccc(C)cc2)c1	/	.	/	.	/
Cc1nnc(SCCn2c(N3CCC(Cc4ccccc4)CC3)nc3c2c(=O)[nH]c(=O)n3C)s1	.	.	.	.	.[15.4 µM]
CCCCn1c(=N)n(CCOc2ccc(C)cc2)c2ccccc21	.	-75.2	.	.	.
COc1ccc2c(C)cc(=S)[nH]c2c1	.	.	.	20µM	.[15.4 µM]
O=C(Nc1cccc(-c2nc3ccccc3s2)c1)c1cccs1	22.4µM	.	.	.	.[15.4 µM]
CC(OC(=O)c1cccs1)C(=O)NCc1cccs1 (stereo not given)	.	.	.	.	.
Cc1onc(-c2ccccc2Cl)c1C(=O)Oc1cc(F)cc(F)c1	/	.	/	.	/
CN(C(=O)c1ccc2c(=O)n3c(nc2c1)CCCCC3)c1ccccc1F	.	.	.	.	.
CN(C)CC(CCC(CN(C)C)C(=O)c1ccccc1)C(=O)c1ccccc1 (stereo not given)	.	-76	.	.	.[15.4 µM]
COc1ccc(CCNC(=O)c2nc(SCc3ccc(C)cc3)ncc2Cl)cc1OC	/	.	/	.	/
C=C(CN(C)C)C(=O)c1ccc(C)cc1C	50µM	-81	/	/	.
O=C(NC1CCCCC1)c1ccc(CNc2nc(=S)[nH]c3ccccc23)cc1	.	-81	.	.	.[15.4 µM]
O=C(Oc1ccc(N(C(=O)c2ccncc2)S(=O)(=O)c2ccc(Cl)cc2)cc1)c1ccncc1	.	.	.	.	.
CCN(Cc1ccccc1)C(=O)Cn1c(=O)oc2cc(S(=O)(=O)N3CCCCCC3)ccc21	/	.	/	.	/
O=C(Nc1cccc2ccccc12)c1ccccc1	.	.	-82	.	.
O=S(=O)(c1cccc(-c2cn3cccnc3n2)c1)N1CCOCC1	.	.	.	?	18µM
SMILES	gsp antagonist	RXFP1 antag	TSHR antag	RXFP1 agonist	gsp agonist
Cc1ccc(Cl)cc1N1CCN(C(=O)Cn2cnc3nc4c(cc3c2=O)CCCC4)CC1	/	-68	/	.	/
Brc1ccc(-c2ccc(/C=N/Nc3nc(N4CCOCC4)nc(N4CCOCC4)n3)o2)cc1	20µM	.	.	.	.
O=C(/C=C/c1ccccc1Cl)c1ccccc(=O)c1O	.	-79.1	.	.	.
CCc1c(C)nc2nncn2c1NCc1ccccc1	/	/	/	.	/
CCc1cc2cc3c(cc2nc1SCC(=O)Nc1nccs1)OCO3	.	.	.	13µM	?
Cc1ccn2c(c1)nc(=O)c1cc(S(=O)(=O)N3CCOCC3)ccc12	.	.	.	.	?
Cc1nc2ccccc2n1CC(=O)N/N=C\c1ccccn1	.	.	.	.	.
CCN(c1ccc(OC)cc1)S(=O)(=O)c1nnc(NC(=O)c2ccccc2Cl)s1	?	-60!	.	.	.
